Several values for one entry are separate records, joined by “and”; a condition that tells them apart may be missing. Identical values can stand only once. Screen size: about 5,500 compounds; about 2,000 (36%) were called active. Inconclusive results (about 18%) are left out. Rule as the data show it: active = normalized growth mostly below about 0.91 (no sharp cut-off); inconclusive = no clear call, values can overlap the other calls; inactive = mostly above about 0.92. Some of the results follow.
Test: chemical genetic growth profiling, strain panel (AID 1159580);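 also: tested at 20 µM; growth read once vehicle control cultures reached saturation at 30 °C; 1 = growth at the plate median or of vehicle wells; lower values mean less growth of the strain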
Conditions: S. cerevisiae deletion strains, growth OD

Measured: normalized growth

NS(=O)(=O)c1cc2c(cc1Cl)NC(CSCc1ccccc1)=NS2(=O)=O
inactive: locus YAL021C, strain ccr4, active compounds read low 0.986 | locus YAL026C, strain drs2, active compounds read low 1.01 | locus YAL030W, strain snc1, active compounds read low 1.01 | locus YBL061C, strain skt5, active compounds read low 1.02 | locus YBR009C, strain hhf1, active compounds read low 0.993 | locus YBR021W, strain FUR4, active compounds read low 0.973 | locus YBR023C, strain chs3, active compounds read low 1.04 | locus YBR171W, strain sec66, active compounds read low 1.03 | locus YBR229C, strain ROT2, active compounds read low 0.986 | locus YBR231C, strain swc5, active compounds read low 1.02 | locus YBR279W, strain paf1, active compounds read low 1.01 | locus YCL011C, strain gbp2, active compounds read low 1.01 | locus YCL016C, strain dcc1, active compounds read low 0.993 | locus YCL029C, strain bik1, active compounds read low 0.988 | locus YCL061C, strain MRC1, active compounds read low 1.01 | locus YCL069W, strain vba3, active compounds read low 1.01 | locus YCR088W, strain abp1, active compounds read low 1.01 | locus YDL005C, strain med2, active compounds read low 1 | locus YDL035C, strain GPR1, active compounds read low 1.04 | locus YDL040C, strain nat1, active compounds read low 0.995 | locus YDL074C, strain BRE1, active compounds read low 0.99 | locus YDL101C, strain DUN1, active compounds read low 0.973 | locus YDL134C, strain PPH21, active compounds read low 1.02 | locus YDL185W, strain tfp1, active compounds read low 0.989 | locus YDL192W, strain arf1, active compounds read low 0.997 | locus YDR001C, strain nth1, active compounds read low 1.03 | locus YDR069C, strain doa4, active compounds read low 1.04 | locus YDR101C, strain arx1, active compounds read low 0.987 | locus YDR137W, strain rgp1, active compounds read low 1.02 | locus YDR159W, strain sac3, active compounds read low 1 | locus YDR162C, strain NBP2, active compounds read low 1.03 | locus YDR195W, strain ref2 1.03 | locus YDR297W, strain sur2, active compounds read low 1.02 | locus YDR318W, strain mcm21, active compounds read low 0.991 | locus YDR334W, strain swr1, active compounds read low 1.02 | locus YDR335W, strain msn5, active compounds read low 1.02 | locus YDR388W, active compounds read low 0.978 | locus YDR392W, strain spt3, active compounds read low 0.948 | locus YDR502C, strain sam2, active compounds read low 0.988 | locus YEL003W, strain gim4, active compounds read low 1.03 | locus YEL037C, strain rad23, active compounds read low 1.02 | locus YEL061C, strain CIN8 (second series), active compounds read low 1.05 | locus YEL061C, strain CIN8, active compounds read low 0.995 | locus YER015W, strain faa2, active compounds read low 1.01 | locus YER016W, strain bim1, active compounds read low 1 | locus YER110C, active compounds read low 0.965 | locus YER111C, strain swi4, active compounds read low 1.03 | locus YER155C, strain BEM2 (second series), active compounds read low 1.04 | locus YER155C, strain BEM2, active compounds read low 0.981 | locus YER167W, strain BCK2, active compounds read low 1 | locus YFR010W, strain ubp6, active compounds read low 1.03 | locus YGL078C, strain dbp3, active compounds read low 0.991 | locus YGL086W, strain mad1, active compounds read low 0.989 | locus YGL167C, strain pmr1, active compounds read low 1.03 | locus YGL173C, strain kem1, active compounds read low 1.01 | locus YGL227W, strain vid30, active compounds read low 1.02 | locus YGL240W, strain doc1, active compounds read low 1.03 | locus YGL248W, strain PDE1, active compounds read low 0.98 | locus YGL253W, strain hxk2, active compounds read low 1.01 | locus YGR078C, strain PAC10, active compounds read low 0.986 | locus YGR135W, strain pre9, active compounds read low 0.992 | locus YGR252W, strain gcn5, active compounds read low 1.01 | locus YHR013C, strain ard1, active compounds read low 0.975 | locus YHR027C, strain rpn1, active compounds read low 1.01 | locus YHR030C, strain SLT2, active compounds read low 0.99 and 0.983 | locus YHR079C, strain IRE1 (second series), active compounds read low 0.984 | locus YHR079C, strain IRE1, active compounds read low 0.977 | locus YHR094C, strain hxt1, active compounds read low 0.97 | locus YHR129C, strain ARP1, active compounds read low 0.984 | locus YHR142W, strain chs7, active compounds read low 1.02 | locus YHR200W, strain rpn10, active compounds read low 0.989 | locus YIL066C, strain RNR3, active compounds read low 1.01 | locus YIL073C, strain SPO22, active compounds read low 0.99 | locus YIL125W, strain kgd1, active compounds read low 0.986 | locus YIR030C, strain dcg1, active compounds read low 0.993 | locus YJL092W, strain hpr5, active compounds read low 1.02 | locus YJL095W, strain BCK1 (second series), active compounds read low 1.02 | locus YJL095W, strain BCK1, active compounds read low 0.954 and 0.975 | locus YJL115W, strain asf1, active compounds read low 1.02 | locus YJL129C, strain trk1, active compounds read low 1.06 | locus YJL134W, strain LCB3, active compounds read low 0.987 | locus YJL154C, strain vps35, active compounds read low 1.03 | locus YJL164C, strain tpk1, active compounds read low 0.977 | locus YJL166W, strain qcr8, active compounds read low 1.04 | locus YJL168C, strain set2, active compounds read low 0.992 | locus YJL187C, strain SWE1 (second series), active compounds read low 0.965 | locus YJR043C, strain POL32, active compounds read low 1.04 | locus YJR066W, strain TOR1, active compounds read low 0.931

From PubChem BioAssay AID1159580 (chemical genetic matrix, 2015)
